PNC inhibitor: High Content Assay for Compounds that inhibit the Assembly of the Perinucleolar Compartment. activity change (PNC), negative = inhibition, % at 10 µM. PC3M PTB-GFP, PNC prevalence imaging, 16 h; active compounds read low. hit rate 3.1% among 140,000;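 active = readout at or below -70, meaning at least 70% loss of cells showing the perinucleolar compartment, a nuclear body marking cancer cells; inconclusive = readout between -30 and a set limit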
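Compounds are pinned in duplicate onto adhered PC3M cells stably expressing GFP-tagged PTB and incubated 16 h at 37 C. Cells are then fixed, nuclei stained with Hoechst, and PNC-positive cells counted.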
HPGD block: qHTS Assay for Inhibitors of HPGD (15-Hydroxyprostaglandin Dehydrogenase). Potency, µM, actives largely listed as inhibitors. hit rate 4.3% among 150,000. purified HPGD, NADH fluorescence kinetic, PGE2 substrate. AID 894, 2007. 15-hydroxyprostaglandin dehydrogenase [NAD(+)] (Homo sapiens), P15428
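20 nM HPGD preincubated 15 min at room temperature with compound in 50 mM Tris-HCl pH 8, 0.01% Tween 20. Started with 1 mM NAD+ and 30 uM prostaglandin E2; NADH fluorescence (360/450 nm) read 5 times over 30-s intervals, last minus first.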
ALDH1A1 block: qHTS Assay for Inhibitors of Aldehyde Dehydrogenase 1 (ALDH1A1) | Potency, µM (titrated, usually from 75.3 µM), hits mostly inhibitors | Purified ALDH1A1, NADH fluorescence, propionaldehyde substrate | AID 1030, 2008 | hit rate 7.3% among 220,000 | Aldehyde dehydrogenase 1A1 (Homo sapiens), P00352
Target sequence (P00352 whole entry, looked up): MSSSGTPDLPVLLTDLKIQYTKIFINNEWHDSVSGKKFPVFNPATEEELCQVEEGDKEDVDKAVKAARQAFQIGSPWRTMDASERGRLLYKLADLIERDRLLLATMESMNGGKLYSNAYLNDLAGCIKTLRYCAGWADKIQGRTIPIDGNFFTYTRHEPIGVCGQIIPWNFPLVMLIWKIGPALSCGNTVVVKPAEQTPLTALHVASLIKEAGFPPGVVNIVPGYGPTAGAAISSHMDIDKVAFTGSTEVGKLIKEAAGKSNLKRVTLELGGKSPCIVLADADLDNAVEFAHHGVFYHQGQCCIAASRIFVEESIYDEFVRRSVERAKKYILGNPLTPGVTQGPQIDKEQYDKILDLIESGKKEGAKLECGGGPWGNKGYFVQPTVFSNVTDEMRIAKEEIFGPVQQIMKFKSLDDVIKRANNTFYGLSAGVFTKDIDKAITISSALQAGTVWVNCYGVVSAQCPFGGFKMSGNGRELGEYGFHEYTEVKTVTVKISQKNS
LMNA splice mod: qHTS Assay for Modulators of Lamin A Splicing. HeLa LMNA splicing GFP/RFP minigene ratio, 48 h. Potency, µM (titrated, usually from 46.1 µM), most hits filed as inhibitors. hit rate 0.01% among 200,000; active = well fitted inhibition curve with a large enough effect in the signal ratio, with a control signal flat, not every such curve was filed as active; inconclusive = small, poorly fitted or top-dose-only effect, or effect the other way, or a change in a side signal; the % refers to the signal ratio
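Read-out is the ratio of GFP to DsRed2 object intensity, acquired by 488 nm laser-scanning cytometry on HeLa lamin A-EGFP minigene reporter cells. Compound incubation 48 hrs at 37 °C in Opti-MEM with 2% FBS; DMSO 0.5% final.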
ALOX12 inhib: qHTS Assay for Inhibitors of 12-hLO (12-human lipoxygenase) | Polyunsaturated fatty acid lipoxygenase ALOX12 (Homo sapiens), P18054 | purified 12-hLO, xylenol orange hydroperoxide absorbance | Potency, µM (series often up to 57.1 µM), hits mostly inhibitors | hit rate 0.12% among 150,000 | AID 1452, 2008; active = well fitted inhibition curve with a large enough effect; inconclusive = small, poorly fitted or top-dose-only effect; also: nearly all actives have a fitted effect of over 55% in size
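Purified human 12hLO (150 nM final) was preincubated with compounds for 15 min at room temperature in 25 mM Hepes pH 7.0, 0.01% Triton X-100, then reacted with 40 uM arachidonic acid for 30 min. Hydroperoxide was detected with ferrous iron/xylenol orange.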
Hits are given with their value; [ ] = remark or other dose. Hits are enriched below; roughly 10% of the tested compounds scored in any of these assays. Unless noted, calls follow the shape of the dose curve; as a rule, active = well fitted inhibition curve with a large enough effect (not every such curve was filed as active); inconclusive = small, poorly fitted or top-dose-only effect, or another doubt; inactive = no such curve, though single readings can be large or run the other way.

For CC(=O)c1ccc(NC(=O)CSc2nnc(Cc3cccn3C)n2-c2ccc(F)cc2)cc1 the results were PNC inhibitor inconclusive, HPGD block inactive, ALDH1A1 block 13µM, LMNA splice mod inactive and ALOX12 inhib inactive.
Screening COc1ccc(CCn2c(C)cc(C(=O)CCl)c2C)cc1OC returned ALDH1A1 block 0.11µM and LMNA splice mod inconclusive.
`CCOC(=O)c1c(C)[nH]c(=S)c(C#N)c1-c1ccc(OC)cc1` gave PNC inhibitor inactive, HPGD block inconclusive, ALDH1A1 block inconclusive, LMNA splice mod inactive and ALOX12 inhib inactive.
`COc1ccc(-c2cc(C(=O)NN)n(-c3ccccc3)n2)cc1` gave PNC inhibitor inactive, HPGD block inactive, ALDH1A1 block 8.9µM, LMNA splice mod inconclusive and ALOX12 inhib inactive.
Cn1cccc1C(=O)N1CCC2(CCCN(c3ccncc3)C2)CC1 was read as HPGD block inactive, ALDH1A1 block inactive and ALOX12 inhib inactive.
Screening O=C(O)CNC(=O)c1ccccc1O returned HPGD block inconclusive, ALDH1A1 block inactive[13.5 µM] and ALOX12 inhib inactive[11.4 µM].
CO[C@@H]1COC(=O)C/C=C\[C@@H](C)[C@H](OC)COC(=O)[C@H](COCc2ccccc2)NC(=O)C/C=C\[C@H]1C was read as ALDH1A1 block inactive[13.5 µM].
`COc1cc(OC)nc(NC(=O)CS(=O)(=O)c2ccccc2)n1` gave PNC inhibitor -119, HPGD block inactive, ALDH1A1 block inactive, LMNA splice mod inactive and ALOX12 inhib inactive.
Clc1cccc(CSc2ccc(-c3ccco3)nn2)c1 was read as ALDH1A1 block 25µM.
For CC1(C)CC(=O)C(C=NCCN2CCN(C3CC(=O)N(c4ccc(Cl)c(Cl)c4)C3=O)CC2)=C(O)C1 (stereo not drawn) the results were ALDH1A1 block 22µM and LMNA splice mod inactive.
For Cc1cccc(Oc2ccccc2NC(=O)c2cnccn2)c1 the results were PNC inhibitor inactive, HPGD block inactive, ALDH1A1 block 11µM, LMNA splice mod inactive and ALOX12 inhib inactive.
For COc1cc(C(=O)NCC(c2cccs2)S(=O)(=O)c2ccc(F)cc2)cc(OC)c1OC (stereo not drawn) the results were LMNA splice mod inactive.
Screening Cc1ccc(C(=O)CSc2nc(C(C)C)nc3ccccc23)cc1 returned ALDH1A1 block 28µM.
CO[C@H]1COC(=O)[C@H](C)NC(=O)C/C=C\[C@@H](C)[C@@H](NS(=O)(=O)c2ccc(C)cc2)COC(=O)C/C=C\[C@@H]1C was read as ALDH1A1 block inactive[13.5 µM].
Cc1c(Cl)cccc1NC(=S)NCc1ccccc1Cl was read as PNC inhibitor inactive, HPGD block 22µM, ALDH1A1 block inactive, LMNA splice mod inconclusive and ALOX12 inhib 10µM.
Screening CCOc1ccc(C(=O)NC(=S)Nc2ccc(N3CCC(C)CC3)cc2)cc1[N+](=O)[O-] returned PNC inhibitor -119, HPGD block inactive, ALDH1A1 block 7.9µM, LMNA splice mod inactive and ALOX12 inhib inactive.
Screening O=C(NC1CCCCCC1)c1ccc(N2CCCC2=O)cc1 returned PNC inhibitor inconclusive, HPGD block inconclusive, ALDH1A1 block inactive, LMNA splice mod inactive and ALOX12 inhib inactive.
Screening COc1cccc(/C=N/Nc2nn3cnnc3c3ccccc23)c1 returned PNC inhibitor -80.5, HPGD block inconclusive, ALDH1A1 block inconclusive, LMNA splice mod inconclusive and ALOX12 inhib inactive.
For O=C(COC(=O)Cc1cn2ccsc2n1)Nc1nc2ccccc2s1 the results were PNC inhibitor -100, HPGD block inactive, ALDH1A1 block inactive, LMNA splice mod inactive and ALOX12 inhib inactive.
O=C1C(=O)N(CCN2CCOCC2)C(c2ccccn2)/C1=C(/O)c1ccc(F)cc1 (stereo not drawn) was read as PNC inhibitor inactive, HPGD block inactive, ALDH1A1 block 25µM, LMNA splice mod inconclusive and ALOX12 inhib inactive.
Screening CN1C(=O)C(O)(CC(=O)c2cccs2)c2ccccc21 (stereo not drawn) returned ALDH1A1 block inactive and LMNA splice mod inactive.
`COc1ccc(C2CC(c3ccccc3)n3nnnc3N2)cc1` (stereo not drawn) gave PNC inhibitor -111, HPGD block inactive, ALDH1A1 block inconclusive, LMNA splice mod inactive and ALOX12 inhib inactive.
Screening Cc1ccc(Nc2ncnc3c2cnn3-c2ccccc2)c(C)c1 returned LMNA splice mod inactive.
Screening CCOc1ccc2cc(C#N)c(SCC(=O)N3CCOCC3)nc2c1 returned PNC inhibitor inconclusive, HPGD block inconclusive, ALDH1A1 block 3.5µM, LMNA splice mod inactive and ALOX12 inhib inactive.
COc1ccc(C2Nc3ccccc3C(=O)N2Cc2ccco2)cc1CN1C(=O)c2ccccc2C1=O (stereo not drawn) was read as PNC inhibitor inactive, HPGD block inactive, ALDH1A1 block inactive, LMNA splice mod inactive and ALOX12 inhib inactive.
`Cn1cnnc1SCC(=O)c1ccc2c(c1)OCCO2` gave PNC inhibitor inactive, HPGD block inactive, ALDH1A1 block 8.9µM, LMNA splice mod inactive and ALOX12 inhib inactive.
`CC(C)c1cc(N2CCC(=O)NC2=O)cc(C(=O)O)c1O` gave PNC inhibitor -114, HPGD block inconclusive, ALDH1A1 block inconclusive, LMNA splice mod inactive and ALOX12 inhib inactive.
`Cc1ccc2cc(CCNC(=O)c3ccco3)c(=O)[nH]c2c1` gave PNC inhibitor inactive, HPGD block inconclusive, ALDH1A1 block inconclusive, LMNA splice mod inactive and ALOX12 inhib inactive.
COc1ccc([N+](=O)[O-])cc1N(CC(=O)O)S(C)(=O)=O was read as ALDH1A1 block 32µM and LMNA splice mod inactive.
CCN(CC)c1ccc(/C=N/n2c(C)cc(C)cc2=O)cc1 was read as PNC inhibitor -123, HPGD block inconclusive, ALDH1A1 block 7.9µM, LMNA splice mod inactive and ALOX12 inhib inactive.
O=C(N/N=C/C(Cl)=C/c1ccccc1)c1ccco1 was read as ALDH1A1 block inactive and LMNA splice mod inactive.
For CCOc1ccccc1N(C)C(=O)Cn1cnc2onc(-c3ccc(F)cc3)c2c1=O the results were LMNA splice mod inactive.
For O=C(/C=C/c1ccco1)Nc1ccc(C(=O)N2CCOCC2)cc1 the results were PNC inhibitor inactive, HPGD block 18µM, ALDH1A1 block inconclusive, LMNA splice mod inactive and ALOX12 inhib inactive.
For Cc1ccc(C(C)C)n1C(=O)OC(C)(C)C the results were ALDH1A1 block inactive[13.5 µM].
CC(=O)Nc1ccc(Cl)c(C(N)=O)c1 was read as PNC inhibitor inactive, HPGD block inactive, ALDH1A1 block inactive, LMNA splice mod inactive and ALOX12 inhib inactive.
For CC(c1ccccc1)n1cc(C(=O)NCC2CCCO2)nn1 (stereo not drawn) the results were PNC inhibitor -100, HPGD block inactive, ALDH1A1 block inactive, LMNA splice mod inactive and ALOX12 inhib inactive.

High-throughput results as filed in PubChem BioAssay.
